In experiment [1] the target is Rap guanine nucleotide exchange factor 3 (Homo sapiens) (UniProt O95398). Description: Confirmatory qHTS for antagonist of cAMP-regulated guanine nucleotide exchange factor 3 (EPAC1) (AID 1645880). Note: nearly all actives have a fitted effect of over 55% in size. Note: potency is the fitted concentration of half-maximal effect. Summed up: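 Nucleotide exchange uses 100 nM EPAC1, 250 nM RAP1B-BODIPY-GDP and 50 uM GDP, with compounds in a concentration-titration series. After 5 min at room temperature, fluorescence (480 nm ex/540 nm em) is read every 5 min for 30 min. Data are normalized to control ATA and DMSO.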
Rap guanine nucleotide exchange factor 3 (Homo sapiens), sequence (O95398 whole entry, looked up): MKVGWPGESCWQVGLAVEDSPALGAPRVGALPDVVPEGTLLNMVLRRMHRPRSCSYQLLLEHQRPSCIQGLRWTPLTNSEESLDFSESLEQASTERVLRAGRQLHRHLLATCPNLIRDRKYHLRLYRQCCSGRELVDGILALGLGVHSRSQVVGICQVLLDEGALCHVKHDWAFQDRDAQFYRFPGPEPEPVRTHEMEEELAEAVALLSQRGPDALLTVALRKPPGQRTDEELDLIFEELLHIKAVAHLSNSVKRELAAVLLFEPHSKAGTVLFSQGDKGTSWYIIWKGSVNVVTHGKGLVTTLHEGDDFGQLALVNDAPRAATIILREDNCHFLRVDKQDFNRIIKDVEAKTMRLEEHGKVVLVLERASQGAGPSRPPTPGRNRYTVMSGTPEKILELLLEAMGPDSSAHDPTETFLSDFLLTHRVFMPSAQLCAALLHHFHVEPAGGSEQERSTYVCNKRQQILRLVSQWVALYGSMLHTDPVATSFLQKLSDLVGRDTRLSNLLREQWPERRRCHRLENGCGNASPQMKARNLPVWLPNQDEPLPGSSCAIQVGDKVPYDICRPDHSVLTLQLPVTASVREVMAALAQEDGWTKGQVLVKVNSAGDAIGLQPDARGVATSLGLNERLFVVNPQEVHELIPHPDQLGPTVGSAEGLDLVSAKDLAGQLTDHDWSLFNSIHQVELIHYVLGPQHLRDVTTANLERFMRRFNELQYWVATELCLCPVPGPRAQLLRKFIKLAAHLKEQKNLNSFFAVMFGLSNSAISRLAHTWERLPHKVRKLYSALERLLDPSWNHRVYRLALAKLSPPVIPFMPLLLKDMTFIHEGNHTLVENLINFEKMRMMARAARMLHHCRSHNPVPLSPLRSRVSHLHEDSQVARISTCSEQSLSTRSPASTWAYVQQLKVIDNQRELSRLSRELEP

For experiment [2] the target is unchanged. Kind of experiment: Confirmatory qHTS for agonist of cAMP-regulated guanine nucleotide exchange factor 3 (EPAC1) (AID 1645881).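 Note: EPAC1 catalysed release of BODIPY-GDP from Rap1B seen as fluorescence loss; 100% = effect of cAMP agonist control; nearly all actives have a fitted effect of over 75% in size.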
Experiment [3] deals with Rap guanine nucleotide exchange factor 4 (Homo sapiens) (UniProt Q8WZA2). Description: Confirmatory qHTS for agonist of cAMP-regulated guanine nucleotide exchange factor 4 (EPAC2) (AID 1645884).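 Note: nucleotide exchange releases bodipy-GDP from Rap1 and this lowers its fluorescence; % is set by controls: 0 for no effect and ±100 for the full control effect; nearly all actives have a fitted effect of over 65% in size.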
Rap guanine nucleotide exchange factor 4 (Homo sapiens), sequence (Q8WZA2 whole entry, looked up): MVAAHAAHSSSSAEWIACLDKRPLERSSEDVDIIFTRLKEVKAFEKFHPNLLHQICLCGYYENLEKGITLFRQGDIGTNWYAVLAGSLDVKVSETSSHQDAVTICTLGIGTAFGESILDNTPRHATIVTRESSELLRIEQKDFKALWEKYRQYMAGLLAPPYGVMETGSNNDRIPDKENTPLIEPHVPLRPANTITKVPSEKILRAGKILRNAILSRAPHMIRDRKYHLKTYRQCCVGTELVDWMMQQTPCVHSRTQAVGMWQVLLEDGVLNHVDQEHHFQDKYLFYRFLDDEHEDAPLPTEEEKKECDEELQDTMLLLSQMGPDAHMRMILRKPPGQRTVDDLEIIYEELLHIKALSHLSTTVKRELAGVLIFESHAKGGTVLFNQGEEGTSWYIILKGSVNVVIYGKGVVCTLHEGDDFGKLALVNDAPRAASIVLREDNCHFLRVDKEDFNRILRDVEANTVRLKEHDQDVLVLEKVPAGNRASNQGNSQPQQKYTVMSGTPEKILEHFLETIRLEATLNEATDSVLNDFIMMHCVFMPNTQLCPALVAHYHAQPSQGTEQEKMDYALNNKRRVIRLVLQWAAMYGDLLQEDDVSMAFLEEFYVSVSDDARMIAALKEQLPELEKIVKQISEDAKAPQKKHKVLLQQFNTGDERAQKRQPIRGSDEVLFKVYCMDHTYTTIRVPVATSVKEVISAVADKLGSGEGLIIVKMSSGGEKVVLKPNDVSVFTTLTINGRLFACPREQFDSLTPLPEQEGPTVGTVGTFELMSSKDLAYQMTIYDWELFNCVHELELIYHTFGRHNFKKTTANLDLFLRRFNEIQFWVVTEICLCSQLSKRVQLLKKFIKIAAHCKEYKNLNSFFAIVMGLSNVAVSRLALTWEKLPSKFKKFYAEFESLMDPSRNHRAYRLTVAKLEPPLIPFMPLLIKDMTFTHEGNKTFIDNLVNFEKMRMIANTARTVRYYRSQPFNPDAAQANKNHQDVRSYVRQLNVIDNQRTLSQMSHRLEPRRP
Experiment [4] has the same target. Kind of experiment: Confirmatory qHTS for antagonist of cAMP-regulated guanine nucleotide exchange factor 4 (EPAC2) (AID 1645885). For activity change, negative = inhibition: % is set by controls: 0 for no effect and ±100 for the full control effect. Note: nearly all actives have a fitted effect of over 25% in size. Note: potency is the fitted concentration of half-maximal effect.
The target of experiment [5] is Rap guanine nucleotide exchange factor 3 (Homo sapiens) (UniProt O95398). Description: Counterscreen qHTS for antagonist of cAMP-regulated guanine nucleotide exchange factor 3 (EPAC1) (AID 1645888). Note: % of control where 0% means no effect. The procedure, abridged: (§1)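 Measured: fluorescence of BODIPY-GDP bound to Rap1B, which falls as exchange proceeds. Conditions include 50 uM competing GDP, 5 and 30 min reads, and a later cAMP challenge for antagonist detection.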

Experiment [6] shares this target. Description: Counterscreen qHTS for agonist of cAMP-regulated guanine nucleotide exchange factor 3 (EPAC1) (AID 1645889). Note: % of control where 0% means no effect; nearly all actives have a fitted effect of over 40% in size. Summed up:
as §1

Records with an inconclusive call do not appear. Values without a mark were called inactive. Calls of active or inactive are those of the source. Calls come from the whole dose curve; as a rule, active = well fitted curve in the direction sought with a large enough effect; inconclusive = small, poorly fitted or top-dose-only effect, or another doubt; inactive = no such curve, though single readings can be large; an effect the other way counts as inactive or inconclusive.

For `O=C1c2ccccc2C(=O)N1c1nc(-c2cccs2)cs1`, the Potency was 4.78 µM (active) in experiment [1] and 60.1 µM (active) in experiment [4]. For the same molecule, the Potency result in experiment [2], in experiment [3], in experiment [5] and in experiment [6] was “inactive” in each case.
With `O=S1(=O)CCN2C(Cc3ccc(SC(F)F)cc3)=CSC2=N1`, the Potency result in experiment [1], in experiment [2], in experiment [3], in experiment [4], in experiment [5] and in experiment [6] was “inactive” each time.
As for `Cc1cc2oc(=O)c3c(c2cc1OC(=O)c1ccco1)CCCC3`, the Potency result in experiment [1], in experiment [2], in experiment [3], in experiment [4], in experiment [5] and in experiment [6] was “inactive” in each case.
`CC(C)Cc1csc(NC(=O)c2ccc(F)cc2)c1C(=O)O`: the Potency result in experiment [1], in experiment [2], in experiment [3], in experiment [4], in experiment [5] and in experiment [6] was “inactive” in each case.
On to `Cc1cn2c(=O)cc(COc3ccc(C(C)(C)C)cc3)nc2s1`, for which the Potency entry in experiment [1], in experiment [2], in experiment [3], in experiment [4], in experiment [5] and in experiment [6] was “inactive” throughout.
`CC(C)(C)c1ccc(CC(=O)N2CCC2(C)C(=O)NS(=O)(=O)c2ccccc2)cc1` (configuration not stated): the Potency entry in experiment [1], in experiment [2] and in experiment [4] was “inactive” each time. Also, the activation in experiment [3] is 0.17% [at 17.1 µM, percent relative to cAMP agonist control]; in experiment [6] it was 19.6% [at 30.8 µM]. In experiment [5], the activity change, negative = inhibition was -2% [at 30.8 µM].
Regarding `CCc1nc2c(OCc3ccc(C(=O)OC)cc3)cccn2c1N(C)C(=O)CC(C)C`, the Potency result in experiment [1], in experiment [2], in experiment [3], in experiment [4], in experiment [5] and in experiment [6] was “inactive” in each case.
On to `CC(C)CCOc1ccc(C2(C)NC(=O)N(CN3CCOCC3)C2=O)cc1` (configuration not stated), for which the Potency entry in experiment [1], in experiment [2], in experiment [3], in experiment [4], in experiment [5] and in experiment [6] was “inactive” each time.
As to `Cc1ccccc1OCCC(=O)OCC(=O)N1CCN(S(=O)(=O)c2ccc(Cl)cc2)CC1`, the Potency entry in experiment [1], in experiment [2] and in experiment [4] was “inactive” each time. Further, the activation in experiment [3] is 7.52% [at 17.1 µM, percent relative to cAMP agonist control]; in experiment [6], 26.1% [at 30.8 µM]. Moreover, the activity change, negative = inhibition in experiment [5] was -4.15% [at 30.8 µM].
`O=C1c2cccc3cccc(c23)N1Cc1ccc(F)cc1`: the Potency entry in experiment [1], in experiment [2] and in experiment [4] was “inactive” throughout. Further, the activation in experiment [3] is 1.12% [at 17.1 µM, percent relative to cAMP agonist control]; in experiment [6], 4.85% [at 30.8 µM]. Further, the activity change, negative = inhibition in experiment [5] was -16.7% [at 30.8 µM].
`CN(Cc1ccccc1N1CCCC1)C(=O)c1cc2cc(Cl)ccc2o1`: the Potency entry in experiment [1], in experiment [2], in experiment [3], in experiment [4], in experiment [5] and in experiment [6] was “inactive” in each case.
As for `CC(=O)Nc1ccc(C=NNc2ccc(S(=O)(=O)Nc3ccccc3C(=O)O)cc2[N+](=O)[O-])cc1`, the Potency in experiment [1] was 28.2 µM (active). Besides, the Potency entry in experiment [2] and in experiment [4] was “inactive” throughout. In addition, the activation in experiment [3] was 0.331% [at 17.1 µM, percent relative to cAMP agonist control]; in experiment [6] it was 13.4% [at 30.8 µM]. In experiment [5], the activity change, negative = inhibition is 0.935% [at 30.8 µM].
As to `COc1cc(/C=C2/C(=O)NN(c3ccc(C)c(Cl)c3)C2=O)cc([N+](=O)[O-])c1O`, the Potency in experiment [1] was 8.49 µM (active). Further, the Potency result in experiment [2], in experiment [3], in experiment [4], in experiment [5] and in experiment [6] was “inactive” throughout.
Consider `Cc1ccc2nc(-c3ccccc3)cc(C(=O)N3CC(C)OC(C)C3)c2c1` (configuration not stated), for which the Potency entry in experiment [1], in experiment [2], in experiment [3], in experiment [4], in experiment [5] and in experiment [6] was “inactive” throughout.
Turning to `Oc1ccccc1-c1nc(NCc2ccccc2)c2ccccc2n1`, the Potency result in experiment [1], in experiment [2], in experiment [3], in experiment [4], in experiment [5] and in experiment [6] was “inactive” throughout.
On to `COc1ccc(-c2oc3cccnc3c2C#CCO)cc1`, for which the Potency entry in experiment [1], in experiment [2], in experiment [3], in experiment [4], in experiment [5] and in experiment [6] was “inactive” throughout.
For `CCC(=O)N1CCc2cc(OC)c(OC)cc2C1COc1ccccc1OC` (configuration not stated), the Potency entry in experiment [1], in experiment [2], in experiment [3], in experiment [4] and in experiment [5] was “inactive” in each case. For the same molecule, in experiment [6], the activation is 4.46% [at 30.8 µM].
As for `COc1ccc(N2CCN(C(=O)c3cc(C)on3)CC2)cc1`, the Potency entry in experiment [1], in experiment [2], in experiment [3], in experiment [4], in experiment [5] and in experiment [6] was “inactive” each time.
As for `COc1ccc(CCNC(=O)CSc2nc(N)c(C#N)c(-c3cccs3)c2C#N)cc1OC`, the Potency result in experiment [1], in experiment [2] and in experiment [4] was “inactive” throughout. Besides, the activation in experiment [3] is 3.67% [at 17.1 µM, percent relative to cAMP agonist control]; in experiment [6] it was 20.5% [at 30.8 µM]. Besides, the activity change, negative = inhibition in experiment [5] was -17% [at 30.8 µM].
In the case of `COc1cc(/C=C2\SC(=O)N(CC(=O)Nc3cccc(C)c3)C2=O)cc([N+](=O)[O-])c1O`, the values for the Potency in experiment [1] and in experiment [4] were 19 µM (active) and 47.8 µM (active), respectively. The Potency entry in experiment [2], in experiment [3], in experiment [5] and in experiment [6] was “inactive” throughout.
For the molecule `O=S(=O)(Nc1nccs1)c1ccc(NCc2cc(Br)cc(Br)c2O)cc1`, the Potency in experiment [1] was 56.2 µM (active); in experiment [4] it was 1.51 µM (active). Moreover, in experiment [2], the Potency entry is “inactive”. The activation was -0.584% [at 17.1 µM, percent relative to cAMP agonist control] in experiment [3] and 31.2% [at 30.8 µM] in experiment [6]. Further, the activity change, negative = inhibition in experiment [5] was 9.07% [at 30.8 µM].
As to `COC(=O)C1=CN(c2ccc(F)cc2)C(N)=C(C#N)C1c1cccc(OC)c1OC` (configuration not stated), the Potency entry in experiment [1], in experiment [2] and in experiment [4] was “inactive” each time. Also, the activation in experiment [3] is 4.9% [at 17.1 µM, percent relative to cAMP agonist control]; in experiment [6], 17% [at 30.8 µM]. Also, the activity change, negative = inhibition in experiment [5] was -6.52% [at 30.8 µM].
